Measurements from PubChem BioAssay (NCATS).
Inconclusive results are not listed. A number with no mark means an inactive call. Calls of active or inactive are those of the source. Calls come from the whole dose curve; as a rule, active = well fitted curve in the direction sought with a large enough effect; inconclusive = small, poorly fitted or top-dose-only effect, or another doubt; inactive = no such curve, though single readings can be large; an effect the other way counts as inactive or inconclusive.

Tests used:
CAOV3 = test: Primary qHTS to identify gynecologic anti-cancer compounds using libraries of approved drugs and bioactive compounds (AID 1345084); settings: Gynecologic cancer cell panel viability, ATPlite luminescence, 48 h; series mostly up to 57.5 µM; note: nearly all actives have a fitted effect of over 55% in size
Outline: (§1)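 Cells, 1,000 per well, were allowed to settle for 16 h at 37 C before compound addition. Five concentrations were tested for 48 h, and viability was read by ATPlite luminescence after 15 min at room temperature.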

Hek293T = test: as above; settings: Gynecologic cancer cell panel viability, ATPlite luminescence, 48 h, control line for the selectivity index; series mostly up to 57.5 µM
Outline: as §1

JEG-3 = test: as above; settings: Gynecologic cancer cell panel viability, ATPlite luminescence, 48 h; series mostly up to 57.5 µM
Outline: as §1

OV90 = test: as above; settings: Gynecologic cancer cell panel viability, ATPlite luminescence, 48 h; series mostly up to 57.5 µM
Outline: as §1

SKOV3 = test: as above; settings: Gynecologic cancer cell panel viability, ATPlite luminescence, 48 h; series mostly up to 57.5 µM
Outline: as §1

CASKI = test: as above; settings: Gynecologic cancer cell panel viability, ATPlite luminescence, 48 h; series mostly up to 57.5 µM
Outline: as §1

Es-2 = test: as above; settings: Gynecologic cancer cell panel viability, ATPlite luminescence, 48 h; series mostly up to 57.5 µM
Outline: as §1

HeLa = test: as above; settings: Gynecologic cancer cell panel viability, ATPlite luminescence, 48 h; series mostly up to 57.5 µM
Outline: as §1

PA-1 = test: as above; settings: Gynecologic cancer cell panel viability, ATPlite luminescence, 48 h; series mostly up to 57.5 µM
Outline: as §1

Tov-21-G = test: as above; settings: Gynecologic cancer cell panel viability, ATPlite luminescence, 48 h; series mostly up to 57.5 µM
Outline: as §1

Tov112D = test: as above; settings: Gynecologic cancer cell panel viability, ATPlite luminescence, 48 h; series mostly up to 57.5 µM
Outline: as §1

[1] = qHTS assay to identify inhibitors of the type 1 interferon - major histocompatibility complex class I in skeletal muscle: Counter screen cell viability and HiBit confirmation (AID 1347412); settings: iHSKM muscle cells + IFN-b, HiBiT or CellTiter-Glo, 24 h; for activity change, negative = inhibition: at 45.9 µM (top of the series); for all read-outs here: nearly all actives have a fitted effect of over 60% in size
Outline: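 Human myoblast knock-in line, 4.0 ng/ml IFN-beta stimulation, 24 h compound treatment. Endpoints: HiBiT lytic luminescence (HLA-B level) and CellTiter Glo (ATP). Dosing 12 concentrations, 3-fold steps, 46 uM highest final.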
% is set by controls: 0 for no effect and ±100 for the full control effect; potency is the fitted concentration of half-maximal effect.

CN(C)c1nc(NC2CCC(NCCc3ccc(Br)cc3OC(F)(F)F)CC2)nc2ccccc12 (configuration not stated)
Potency (CAOV3): 3.98 µM (active) | Potency (Hek293T): 25.1 µM (active) | Potency (JEG-3): 20 µM (active) | Potency (OV90): 14.1 µM (active) | Potency (SKOV3): 14.1 µM (active)

NCCCNc1ccc(Nc2nccc(Nc3cc(C4CC4)[nH]n3)n2)cc1
Potency (CASKI): 3.98 µM (active) | Potency (Es-2): 2.24 µM (active) | Potency (HeLa): 4.47 µM (active) | Potency (Hek293T): 1.41 µM (active) | Potency (JEG-3): inactive | Potency (OV90): 8.91 µM (active) | Potency (PA-1): 1.12 µM (active) | Potency (SKOV3): 7.08 µM (active) | Potency (Tov-21-G): 3.98 µM (active) | Potency (Tov112D): 2.82 µM (active)

Cc1nc(Nc2n[nH]c3c2CN(C(=O)NC(CN(C)C)c2ccccc2)C3(C)C)c2sccc2n1 (configuration not stated)
Potency (CASKI): 3.98 µM (active) | Potency (Es-2): 7.94 µM (active) | Potency (HeLa): 10 µM (active) | Potency (Hek293T): 7.94 µM (active) | Potency (OV90): 3.16 µM (active) | Potency (PA-1): 0.316 µM (active) | Potency (Tov112D): 6.31 µM (active)

CS(=O)(=O)N(CC(=O)NCC1CC1)c1cc(C(F)(F)F)ccc1Cl
Potency (CAOV3): inactive | Potency (Es-2): inactive | Potency (HeLa): inactive | Potency (Hek293T): inactive | Potency (JEG-3): inactive | Potency (OV90): inactive | Potency (PA-1): inactive | Potency (SKOV3): inactive | Potency (Tov-21-G): inactive | Potency (Tov112D): inactive

CO[C@H]1/C=C/C=C/C=C/C[C@H](OC(=O)[C@@H](C)NC(=O)C2CCCCC2)[C@H](C)[C@@H](O)/C(C)=C/CCc2cc(O)cc(c2)NC(=O)C1
Potency (CAOV3): inactive | Potency (Es-2): 1.78 µM (active) | Potency (HeLa): 3.55 µM (active) | Potency (Hek293T): 0.708 µM (active) | Potency (JEG-3): inactive | Potency (PA-1): 0.355 µM (active) | Potency (SKOV3): 3.16 µM (active) | Potency (Tov-21-G): 2.82 µM (active)

C#CCN(Cc1cc2c(=O)[nH]c(C)nc2cc1Br)c1ccc(C(=O)NCc2cccnc2)cc1
Potency (CASKI): 0.447 µM (active)

CN1CCN(C2CCC(n3cc(-c4ccc(Oc5ccccc5)cc4)c4c(N)ncnc43)CC2)CC1 (configuration not stated)
Potency (CAOV3): 28.2 µM (active) | Potency (CASKI): 15.8 µM (active) | Potency (HeLa): 22.4 µM (active) | Potency (Hek293T): inactive | Potency (JEG-3): inactive | Potency (OV90): 17.8 µM (active) | Potency (PA-1): 3.55 µM (active) | Potency (SKOV3): 3.55 µM (active) | Potency ([1]; HiBiT): 15.7 µM (active) | Potency ([1]; Viability): 11.1 µM (active)

COc1cc2ncnc(Nc3ccc(F)c(Cl)c3)c2cc1NC(=O)/C=C/CN1CCCCC1
Potency (CAOV3): 22.4 µM (active) | Potency (OV90): inactive | Potency (SKOV3): 10 µM (active) | Potency ([1]; HiBiT): 19.8 µM (active)

CC(O)c1cc(C(=O)N[C@@H](C)Cn2ccc(-c3ccc(C#N)c(Cl)c3)n2)n[nH]1 (some centres not stated)
Potency (CAOV3): inactive | Potency (OV90): inactive

C=C1C(=O)O[C@H]2C1[C@H](OC(=O)/C(=C/CO)COC(=O)/C(C)=C/CO)CC(=C)[C@@H]1CC(=O)[C@@H](C)[C@@H]12 (some centres not stated)
Potency (CAOV3): inactive | Potency (CASKI): inactive | Potency (HeLa): inactive | Potency (Hek293T): inactive | Potency (OV90): inactive | Potency (Tov112D): inactive

CCN1CCN(Cc2ccc(NC(=O)c3ccc(C)c(NC(=O)c4cncc(-c5cccs5)c4)c3)cc2C(F)(F)F)CC1
Potency (CAOV3): 10 µM (active) | Potency (CASKI): 10 µM (active) | Potency (Es-2): 2.82 µM (active) | Potency (JEG-3): 25.1 µM (active) | Potency (OV90): 12.6 µM (active) | Potency (PA-1): 1.58 µM (active) | Potency (Tov-21-G): 1.41 µM (active) | Potency (Tov112D): 3.55 µM (active) | Potency ([1]; HiBiT): 5.57 µM (active) | Potency ([1]; Viability): 12.5 µM (active)

CC(=O)N1CCN(C(=O)Cc2ccc(Nc3ncc(F)c(Nc4ccc(C(=O)Nc5ccccc5Cl)cc4)n3)cc2)CC1
Potency (CAOV3): 31.6 µM (active) | Potency (HeLa): 7.94 µM (active) | Potency (JEG-3): inactive | Potency (OV90): inactive | Potency (PA-1): 11.2 µM (active) | Potency (SKOV3): 22.4 µM (active) | Potency (Tov-21-G): 25.1 µM (active) | Potency (Tov112D): 3.98 µM (active)

CC1(C)C2CC(OC3OC(COC4OCC(O)(CO)C4O)C(O)C(O)C3O)C1(C)CC2O (configuration not stated)
Potency (CAOV3): inactive | Potency (CASKI): inactive | Potency (OV90): inactive

Cc1cc(OCc2nnc(SC3CCCC3)n2-c2cccnc2)ccc1-c1ccc(S(C)(=O)=O)cc1
Potency (CAOV3): 31.6 µM (active) | Potency (HeLa): 31.6 µM (active) | Potency (OV90): 1.78 µM (active) | Potency (PA-1): 12.6 µM (active) | Potency (SKOV3): 0.794 µM (active) | Potency (Tov-21-G): 28.2 µM (active) | Potency (Tov112D): 31.6 µM (active) | activity change, negative = inhibition ([1]; Viability): -25.3%

CC(C)[C@@](C)(O)[C@@H]1CN(c2nc(-c3[nH]nc4ncccc34)c(F)cc2Cl)CCN1
Potency (CASKI): inactive | Potency (Es-2): inactive | Potency (HeLa): inactive | Potency (Hek293T): inactive | Potency (JEG-3): 25.1 µM (active) | Potency (OV90): inactive | Potency (Tov112D): inactive

CC(Nc1ncnc2nc[nH]c12)c1cc2cccc(Cl)c2c(=O)n1-c1ccccc1 (configuration not stated)
Potency (CAOV3): inactive | Potency (Es-2): inactive | Potency (HeLa): inactive | Potency (JEG-3): inactive | Potency (OV90): inactive | Potency (PA-1): inactive | Potency (Tov-21-G): inactive | Potency (Tov112D): inactive

CS(=O)(=O)N1CCC(NC(=O)c2[nH]ncc2NC(=O)c2c(Cl)cccc2Cl)CC1
Potency (CASKI): 7.94 µM (active) | Potency (Es-2): 4.47 µM (active) | Potency (HeLa): 10 µM (active) | Potency (Hek293T): 5.01 µM (active) | Potency (JEG-3): inactive | Potency (PA-1): 3.98 µM (active) | Potency (Tov112D): 8.91 µM (active) | Potency ([1]; HiBiT): 1.98 µM (active) | activity change, negative = inhibition ([1]; Viability): 12.3%

CN1CCN(Cc2ccc(-c3cnc4[nH]cc(-c5ccc6[nH]ccc6c5)c4c3)cc2)CC1
Potency (CAOV3): 22.4 µM (active) | Potency (Es-2): 22.4 µM (active) | Potency (HeLa): 31.6 µM (active) | Potency (OV90): 10 µM (active) | Potency (PA-1): 12.6 µM (active) | Potency (SKOV3): 14.1 µM (active) | Potency (Tov-21-G): 20 µM (active)

COc1ccc(-c2cnc(-c3cccc4c3-c3ccccc3C4=O)o2)cc1
Potency (CAOV3): inactive | Potency (Es-2): 0.158 µM (active) | Potency (HeLa): 0.199 µM (active) | Potency (JEG-3): 2 µM (active) | Potency (PA-1): 0.355 µM (active) | Potency (SKOV3): 0.158 µM (active) | Potency (Tov-21-G): 0.141 µM (active) | Potency (Tov112D): 0.178 µM (active)

CNC(=O)c1ccccc1Nc1nc(Nc2ccc3c(c2OC)CCCC(N2CCN(CCO)CC2)C3)ncc1Cl (configuration not stated)
Potency (CAOV3): 10 µM (active) | Potency (CASKI): 17.8 µM (active) | Potency (JEG-3): inactive | Potency (PA-1): 11.2 µM (active) | Potency (SKOV3): 3.98 µM (active) | Potency (Tov-21-G): 10 µM (active)

CCN(CC)CCN(Cc1ccc(-c2ccc(C(F)(F)F)cc2)cc1)C(=O)Cn1c(SCc2ccc(F)cc2)nc(=O)c2c1CCC2
Potency (CAOV3): 12.6 µM (active) | Potency (CASKI): 25.1 µM (active) | Potency (PA-1): 28.2 µM (active) | Potency (SKOV3): 7.94 µM (active) | Potency (Tov112D): 35.5 µM (active)

C=C1C(=O)O[C@H](CCC)[C@H]1C(=O)O
Potency (CAOV3): inactive | Potency (Es-2): inactive | Potency (HeLa): inactive | Potency (Hek293T): inactive | Potency (JEG-3): inactive | Potency (OV90): inactive | Potency (PA-1): inactive | Potency (Tov-21-G): inactive | Potency (Tov112D): inactive

C#CCN(Cc1cc2c(=O)n(C)c(CN3CCN(C)CC3)nc2cc1Cl)c1ccc(C(=O)NCc2cccnc2)cc1
Potency (CAOV3): 44.7 µM (active) | Potency (OV90): inactive

COc1cc(C(=O)NC2CCN(C)CC2)ccc1Nc1ncc2c(n1)N(C1CCCC1)CC(F)(F)C(=O)N2C
Potency (CAOV3): 25.1 µM (active) | Potency (OV90): 22.4 µM (active) | Potency (PA-1): 0.251 µM (active) | Potency (SKOV3): 15.8 µM (active)
